# Measurements reported in PubChem BioAssay (Tox21).
# Active and inactive are the calls of the source. Where a call stands in place of a potency, no number is given. The call rests on the fitted dose curve.
# Target: Estrogen receptor (Homo sapiens) (UniProt P03372)
# Assay: qHTS assay to identify small molecule agonists of the estrogen receptor alpha (ER-alpha) signaling pathway in the presence of an antagonist (AID 1259383); further: nearly all actives have a fitted effect of over 15% in size
# Conditions: VM7Luc4E2 cells, ERE-luciferase, +ICI-182,780, 22 h; series mostly up to 92.4 µM
# From the text: National Center for Advancing Translational Sciences [NCATS] NIH Chemical Genomics Center [NCGC] U.S. Environmental Protection Agency [EPA] National Institutes of Environmental Health Sciences [NIEHS] National Toxicology Program [NTP] Assay overview: Estrogen receptor (ER), a member of nuclear hormone receptor plays an important role in development, metabolic homeostasis and reproduction. Two subtypes of ER, ER-alpha and ER-beta, have similar expression patterns with some uniqueness in both types. Endocrine disrupting chemicals (EDCs) and their interactions with steroid hormone receptors like ER causes disruption of normal endocrine function. Therefore, it is important to understand the effect of environmental chemicals in ER signaling pathway. For identifying ER agonists, VM7Luc4E2 cell line has been used in the current assay. VM7Luc4E2 cell line (provided by Denison MS, University of California) endogenously expresses full-length ER-alpha and is stably transfected with a plasmid containing four estrogen responsive elements (ERE) upstream of a luciferase reporter gene. This current screening for measuring luciferase reporter gene activity using VM7Luc4E2 cells against Tox21 10K library collection is a confirmation study on agonist mode screening in presence of ER-antagonist (ICI-182,780) at 10.0nM final concentration.
# Assay Protocol Summary: VM7Luc4E2 cells were cultured in phenol red free assay medium containing 10% charcoal stripped FBS for 5 days prior to the assay. The cells were dispensed at 4,000 cells in 4uL of assay medium per well into white wall/solid-bottom 1536-well plates (Corning Life Sciences, Corning, NY) using a Multidrop Combi (Thermo Fisher Scientific Inc., Waltham, MA) dispenser. After the assay plates were incubated at 37C and 5% CO2 for 24hr, 1uL of 10.0nM (final concentration) ICI-182,780 or assay buffer was added using two separate tips of Flying Reagent Dispenser (FRD, Aurora Discovery, San Diego, CA). Then 23nL of compounds dissolved in DMSO at 15 concentrations and positive controls or DMSO only was transferred to the assay plates by a Pintool station (Wako, San Diego, CA). The assay plates were incubated at 37C and 5% CO2 for 22hr. For luciferase read, 4uL/well ONE-Glo reagent (Promega Corporation, Madison, WI) was added to each well using FRD and after 30min incubation at room temperature, luminescence signal was measured on ViewLux plate reader (PerkinElmer, Shelton, CT).
# Potency means the concentration at half of the fitted maximal effect.
# Sequence of Estrogen receptor (Homo sapiens) (P03372 whole entry, looked up): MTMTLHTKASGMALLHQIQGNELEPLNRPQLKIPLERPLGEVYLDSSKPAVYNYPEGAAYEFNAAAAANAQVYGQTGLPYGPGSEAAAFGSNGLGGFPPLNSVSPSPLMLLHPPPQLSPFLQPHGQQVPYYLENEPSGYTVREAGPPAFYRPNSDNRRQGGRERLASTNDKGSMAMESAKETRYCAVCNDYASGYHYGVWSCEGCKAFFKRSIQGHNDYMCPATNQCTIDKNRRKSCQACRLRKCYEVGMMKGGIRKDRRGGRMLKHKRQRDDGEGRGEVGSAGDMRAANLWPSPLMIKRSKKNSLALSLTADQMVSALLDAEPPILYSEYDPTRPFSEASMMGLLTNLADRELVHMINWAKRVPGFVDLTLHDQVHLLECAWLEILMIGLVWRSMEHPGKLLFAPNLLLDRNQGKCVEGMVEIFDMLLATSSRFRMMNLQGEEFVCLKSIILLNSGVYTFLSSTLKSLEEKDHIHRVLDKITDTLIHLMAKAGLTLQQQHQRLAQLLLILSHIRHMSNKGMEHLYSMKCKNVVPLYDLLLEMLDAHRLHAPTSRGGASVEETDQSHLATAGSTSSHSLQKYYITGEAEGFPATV
row,Compound,Potency
1,CC(C)C(=O)O,inactive
2,CCCCC(CC)COC(=O)COc1ccc(Cl)cc1C (stereo not given),inactive
3,Cc1ccnc2ccccc12,inactive
4,CC(=O)CC(c1ccc([N+](=O)[O-])cc1)c1c(O)c2ccccc2oc1=O (stereo not given),inactive
5,CC(=O)OCC(=O)[C@@]12OC(C)(C)O[C@@H]1C[C@H]1[C@@H]3C[C@H](F)C4=CC(=O)C=C[C@]4(C)[C@@]3(F)[C@@H](O)C[C@@]12C,inactive
6,O=C1OCCN1/N=C/c1ccc([N+](=O)[O-])o1,inactive
7,CCc1nn(CCCN2CCN(c3cccc(Cl)c3)CC2)c(=O)n1CCOc1ccccc1,inactive
8,O=C(O)c1cccc(O)c1,inactive
9,COCC(O)CO (stereo not given),inactive
10,O=C(O)c1cccnc1C(=O)O,inactive
11,Cc1nccn1-c1ccc(Sc2cccc(C3(C(N)=O)CCOCC3)c2)cc1,inactive
12,CCCOC(=O)c1ccc(N)cc1,inactive
13,CCCCCC=CCC=CCCCCCCCC(=O)OCC,inactive
14,C[Si](NC1CCCCC1)(NC1CCCCC1)NC1CCCCC1,inactive
15,O=Cc1c(Cl)cccc1Cl,inactive
16,Cc1ccc(S)cc1,inactive
17,Brc1cc(-c2ccc(Br)c(Br)c2Br)cc(Br)c1Br,inactive
18,CC(=O)Oc1ccc(C(=C2CCCCC2)c2ccc(OC(C)=O)cc2)cc1,2370 nM (active)
19,Cc1ccc(S(=O)(=O)NC2CCCCC2)cc1,inactive
20,CCOC(=O)N1CCC(n2c(=O)[nH]c3cc(Cl)ccc32)CC1,inactive

row,Compound,Potency
1,Cn1c(=O)c2c(ncn2CC(=O)O)n(C)c1=O,inactive
2,O=S1OCCO1,inactive
3,CCNC(=O)N1CCN(CCCC(c2ccc(F)cc2)c2ccc(F)cc2)CC1,inactive
4,CC(C)c1nnc2ccc(-c3ocnc3-c3cc(F)ccc3F)cn12,inactive
5,O=C(N[C@@H](c1ccccc1)[C@@H]1CCCCN1)c1cccc(C(F)(F)F)c1Cl,inactive
6,C/C=C/C=C/CCCCCCCO,inactive
7,COC(=O)c1cc(S(N)(=O)=O)ccc1OC,inactive
8,CCCCOC(=O)CCS,inactive
9,CC(Cl)C(Cl)Cl (stereo not given),inactive
10,CC(=O)Nc1ccccc1C,inactive
11,Cc1nc2ccccn2c(=O)c1CCN1CCC(C(=O)c2ccc(F)cc2)CC1,inactive
12,CCCCCCCCCCCC[N+](C)(C)CC(=O)[O-],inactive
13,O=[N+]([O-])c1cccc(S(=O)(=O)NCCNS(=O)(=O)c2cccc([N+](=O)[O-])c2)c1,inactive
14,CCOC(=O)c1ccccc1C,inactive
15,CC(N)CN (stereo not given),inactive
16,O=S(=O)(c1ccccc1)c1ccc(Cl)cc1,inactive
17,O=C(CCC1CCN(Cc2ccccc2)CC1)c1ccc2c(c1)NCCCC2,inactive
18,CC(COc1ccc(C(C)(C)C)cc1)OS(=O)OCCCl (stereo not given),inactive
19,O=C(Nc1ccccc1)Nc1ccccc1,inactive
20,CCOc1cc(N)c(Cl)cc1C(=O)NCC1CN(Cc2ccc(F)cc2)CCO1 (stereo not given),inactive
